Measured values: PubChem BioAssay (NCATS)
Inconclusive results are not listed. A number with no mark means an inactive call. The source made the active and inactive calls. Calls come from the whole dose curve; as a rule, active = well fitted curve in the direction sought with a large enough effect; inconclusive = small, poorly fitted or top-dose-only effect, or another doubt; inactive = no such curve, though single readings can be large; an effect the other way counts as inactive or inconclusive.

Tests used:
[1] = Viability qHTS for spleen associated tyrosine kinase inhibitor (SYKi) naive MV4-11 cells (AID 1963823); note: nearly all actives have a fitted effect of over 40% in size
Outline: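 Compounds were dispensed acoustically onto plates, MV4-11 cells (SYKi-naive) added at 500 per well, and plates incubated 72 hr at 37 C. CellTiter-Glo was added and luminescence measured after 10 min.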

[2] = Viability qHTS for spleen associated tyrosine kinase inhibitor (SYKi) drug resistant MV4-11 cells (AID 1963824); note: nearly all actives have a fitted effect of over 35% in size
Outline: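 SYK inhibitor-resistant MV4-11 AML cells, 500 per well, added to predispensed compounds and incubated 72 hr at 37 C, 5% CO2. Viability measured by CellTiter-Glo luminescence after 10 min at room temperature.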

[3] = Cellular viability qHTS for adrenocortical cancer (ACC) cell line SW-13 (AID 1963989); settings: SW-13 ACC cells viability, CellTiter-Glo, 48 h; activity (max response): active compounds read low; note: nearly all actives have a fitted effect of over 65% in size;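 for activity (max response): cells grown in serum-free medium with ITS supplement; % is set by controls: 0 for no effect and ±100 for the full control effect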
Outline: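 Here, serum-free SW-13 cultures were dosed up to 46 uM. Following 48 h, ATP-dependent luminescence (CellTiter-Glo) reported viable cells, and logistic modeling produced IC50 values.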

[4] = Cellular viability qHTS for adrenocortical cancer (ACC) cell line NCI-H295R (AID 1963990); note: nearly all actives have a fitted effect of over 60% in size
Outline: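 Viability of NCI-H295R after 48 h of treatment (final up to 46 uM) measured through cellular ATP luminescence.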
Potency is the fitted concentration of half-maximal effect.

| SMILES | Potency [1] | Potency [2] | activity (max response) [3] [%] | Potency [3] | Potency [4] |
| --- | --- | --- | --- | --- | --- |
| C[C@H]1C[C@H]2[C@@H]3CCC4=CC(=O)C=C[C@]4(C)[C@@]3(Cl)[C@@H](O)C[C@]2(C)[C@@]1(O)C(=O)CO | 21.1 µM (active) | 13.3 µM (active) | -3.23 | – | – |
| CC(C)C[C@H](CO)Nc1nc(S[C@@H](C)c2ccccc2)nc2nc(N)sc12 | 14.6 µM (active) | 6.61 µM (active) | – | 31.6 µM (active) | – |
| CCN(CC)CCc1nc(-c2ccccc2)no1 | inactive | inactive | -1.01 | – | – |
| C[C@]12CCC(=O)C=C1CC[C@@H]1[C@@H]2CC[C@@]2(C)[C@H]1CC[C@]2(O)C(=O)CO | inactive | inactive | -2.88 | – | inactive |
| COc1ccc(S(=O)(=O)N(C(C)=O)c2ccccc2/C=C/c2cc[n+]([O-])cc2)cc1 | 0.934 µM (active) | 0.833 µM (active) | – | 1.12 µM (active) | 1.41 µM (active) |
| N#Cc1ccc(C2CCCc3cncn32)cc1 (configuration not stated) | inactive | inactive | -11.9 | – | inactive |
| Cn1cc(/C=C/C(=O)c2cccc(F)c2)cc1/C=C/C(=O)NO | 3.72 µM (active) | 4.17 µM (active) | 9.4 | – | inactive |
| C[C@]12CCC(=O)C=C1CC[C@@H]1[C@@H]2C(=O)C[C@@]2(C)[C@H]1CC[C@]2(O)C(=O)CO | inactive | inactive | 7.27 | – | inactive |
| COc1cc(C(=O)N2CCCCCCC2)cc(OC)c1OC | inactive | inactive | 6.12 | – | inactive |
| C=C1C[C@H]2C=Nc3cc(OCCCOc4cc5c(cc4OC)C(=O)N4CC(=C)C[C@H]4C=N5)c(OC)cc3C(=O)N2C1 | inactive | inactive | – | 0.01 µM (active) | 0.1 µM (active) |
